Test results as given in PubChem BioAssay (NCATS).
Records with an inconclusive call do not appear. Activity calls are given as the source filed them. Unless noted, calls come from the whole dose curve; as a rule, active = well fitted curve in the direction sought with a large enough effect; inconclusive = small, poorly fitted or top-dose-only effect, or another doubt; inactive = no such curve, though single readings can be large; an effect the other way counts as inactive or inconclusive.

Assays:
[1] = AP1 Signaling Pathway (AID 357; active = well fitted curve in either direction with a large enough effect, not every such curve was filed as active;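 note: ME-180 reporter cells stimulated with EGF at its EC50 level; % is set by controls: 0 for no effect and ±100 for the full control effect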)
In short: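 Beta-lactamase reporter under AP-1 response element, ME-180 background. Stimulus: EC50 EGF. Compound exposure 5 h, 37 °C. Detection: CCF4, 2.5 h RT, 460/530 nm. Values: AC50 from titration.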

[2] = NFAT Signaling Pathway (AID 444; active = well fitted curve in either direction with a large enough effect, not every such curve was filed as active;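 note: carbachol stimulus at about its EC50 of 1 µM final; % is set by controls: 0 for no effect and ±100 for the full control effect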); conditions: Jurkat NFAT-bla M1, carbachol, beta-lactamase ratio, 5 h; at 38 µM (top of the series)
In short: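 Jurkat cells carrying an NFAT-driven β-lactamase reporter and co-transfected muscarinic M1 receptor were treated with compound plus carbachol (1 uM final, an EC50 level) for 5 h at 37 °C. CCF4 loading followed for 1 h at RT; 460/530 nm ratio gave %activity.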

[3] = target: Glucocorticoid receptor (Homo sapiens) (UniProt P04150); assay: GR-GFP Redistribution (AID 450;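 active = compounds whose dose series gives a full or clear partial fitted curve of increased nuclear translocation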; note: potency is the fitted concentration of half-maximal effect); conditions: U2OS GR-GFP nuclear translocation, laser cytometry, 2 h
[4] = target: Glucocorticoid receptor (Homo sapiens) (UniProt P04150); assay: GR-EFC Redistribution (AID 451; calls by dose curve; note: potency is the fitted concentration of half-maximal effect); conditions: CHO-K1 GR-EFC translocation, beta-gal luminescence, 2 h
In short: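 CHO-K1 cells stably expressing nuclear-localized β-gal enzyme acceptor and GR fused C-terminally to the enzyme donor fragment; ligand-driven nuclear translocation restores β-gal by complementation. Compounds titrated up to 46 uM final, 2 h at 37 °C; luminescence read.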

[5] = target: 3',5'-cyclic-AMP phosphodiesterase 4B (Homo sapiens) (UniProt Q07343); assay: qHTS Assay for Inhibitors of PDE-IV (AID 607; active = well fitted activation curve with a large enough effect in the main read-out, with a control signal flat, not every such curve was filed as active; note: % of control where 0% means no effect)
In short: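 Cell-based read-out of cAMP via a modified cyclic nucleotide-gated channel and membrane potential dye (535/590 nm) in HEK293 cells expressing PDE4 endogenously. Compounds tested up to 22.9 uM final; 100 uM RO 20-1724 reference.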

[6] = qHTS Assay for Identification of Small Molecule Agonists for Thrombopoietin (TPO) Signaling Pathway (AID 917); note: % is set by controls: 0 for no effect and ±100 for the full control effect
In short: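 First, Ba/F3 cells with human TPO receptor were held overnight without IL-3. Next, compounds and TPO (26 pM final) were added. After 24 hrs at 37 C, luciferase detection reagent was added and luminescence measured following 10 min at room temperature.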

[7] = target: Muscarinic acetylcholine receptor M1 (Rattus norvegicus) (UniProt P08482); assay: qHTS Assay for Antagonists of Acetylcholine Muscarinic M1 Receptor: Kinetic Measurement of Intracellular Calcium Response (AID 943);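 note: Fluo-4 calcium signal as peak divided by basal fluorescence over 4 min; nearly all actives have a fitted effect of over 75% in size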
In short: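 Antagonism is measured as inhibition of the carbachol-evoked calcium rise in CHO cells transfected with rat M1. Cells are dye-loaded, exposed to compound for 10 min, then stimulated with 100 nM carbachol (EC80).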

[8] = target: Muscarinic acetylcholine receptor M1 (Rattus norvegicus) (UniProt P08482); assay: qHTS Assay for Antagonists of Acetylcholine Muscarinic M1 Receptor: Measurement of IP-One Response (AID 944); note: nearly all actives have a fitted effect of over 75% in size
In short: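 Antagonist mode with rat M1 receptor transfected into CHO cells. Compound is added first for 10 min, carbachol at its EC80 follows for 30 min, and lysis reagents then allow TR-FRET detection of accumulated IP1.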

[9] = target: Pyruvate kinase (Leishmania mexicana) (UniProt Q27686); assay: qHTS Validation Assay for Inhibitors of Leishmania Mexicana Pyruvate Kinase (AID 945);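 note: 0% = DMSO only neutral control wells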
In short: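 LmPYK E451W 0.2 nM; 0.5 mM PEP, 0.1 mM ADP, 7 mM MgCl2, 50 mM KCl, imidazole pH 7.2, 0.01% Tween 20, 0.05% BSA; 1 h RT; PKLight luminescence; DMSO-normalized.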

[10] = target: Pyruvate kinase PKM (Homo sapiens) (UniProt P14618); assay: qHTS Assay for Activators of Human Muscle Pyruvate Kinase (AID 954; active = well fitted curve in the direction sought with a large enough effect, not every such curve was filed as active;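 note: 0% = uninhibited enzyme and -100% = no enzyme or full thiadiazolimine inhibition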)
In short: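 ATP production by PKM2 detected via luciferase luminescence after 1 h room-temperature reaction (0.1 nM enzyme, PEP at Km 0.5 mM, ADP 0.1 mM, pH 7.2 imidazole buffer). Inhibition scaled to no-enzyme control; activation referenced to 0.3 nM enzyme wells.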

[11] = target: Alpha-galactosidase (Coffea arabica) (UniProt Q42656); assay: Counterscreen for Glucocerebrosidase Inhibitors: qHTS Assay for Coffee Bean alpha-Galactosidase at pH 4.5 (AID 957);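 note: plate controls were enzyme alone for no effect and no enzyme for full effect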
In short: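 Enzyme is added first (2 nM final), then compounds titrated from 0.7 nM to 77 uM, then 80 uM 4-methylumbelliferyl alpha-D-galactopyranoside; after 20 min at room temperature a pH 10 NaOH/glycine stop precedes fluorescence reading at 365/440 nm.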

[12] = target: Alpha-galactosidase A (Homo sapiens) (UniProt P06280); assay: Counterscreen for Glucocerebrosidase Inhibitors: qHTS Assay for Human alpha-Galactosidase at pH 4.5 (AID 992); note: 0% is about no effect
In short: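 Fluorogenic 1536-well qHTS at pH 4.5 (citrate, Tween-20): 2 nM enzyme, 80 uM 4-MU-alpha-galactoside, 20 min room temperature, NaOH/glycine stop. Titration 0.7 nM to 77 uM, data normalized to no-enzyme and full-activity controls, Hill-fitted AC50.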

[13] = target: alpha-glucosidase (Oryza sativa, rice) (UniProt Q653V4); assay: Counterscreen for Glucocerebrosidase Inhibitors: qHTS Assay for Rice alpha-Glucosidase at pH 5.0 (AID 997);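 note: 0% = full activity with enzyme and -100% = basal without enzyme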
In short: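 Endpoint fluorogenic assay at pH 5.0: compounds (0.7 nM to 77 uM) titrated against 4 nM rice enzyme and 400 uM 4-MU-alpha-glucoside for 20 min at room temperature; NaOH/glycine stop, read ex 365/em 440 nm, Hill-fitted AC50.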

[14] = target: Alpha-galactosidase (Coffea arabica) (UniProt Q42656); assay: Counterscreen for Glucocerebrosidase Inhibitors: qHTS Assay for Coffee Bean alpha-Galactosidase at pH 5.9 (AID 998);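 note: plate controls were uninhibited enzyme for no effect and no-enzyme basal signal for full effect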
In short: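 In 50 mM citric acid pH 5.9 with 0.005% Tween-20, coffee bean enzyme hydrolyses 80 uM 4-MU alpha-D-galactopyranoside over 20 min at RT. Activity is normalized to controls; AC50 comes from Hill-modelled concentration-response data.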

[15] = Validation of Assay for Modulators of Lamin A Splicing (AID 1459; active = well fitted curve in the direction sought with a large enough effect in the signal ratio; the % refers to the signal ratio;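 note: cells exposed to compound for two days before reading; 0% is about no effect; ratio rise marks activators and ratio drop marks inhibitors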)
In short: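 S3 HeLa cells stably expressing a lamin A-EGFP splicing minigene and DsRed2 were seeded at 600 cells/well in Opti-MEM with 2% FBS, pin-dosed, and incubated 48 hrs at 37 °C, 5% CO2. Laser-scanning cytometry (488 nm) gave GFP/RFP total intensity ratio.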

[16] = Counterscreen for APE1 Inhibitors: Fluorescent Dye Displacement Validation Assay (AID 1707);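 note: plate controls were ThO with dsDNA and no compound for no effect and ThO without dsDNA for full effect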
In short: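 Counterscreen flags promiscuous DNA binders: compounds displacing ThO from duplex DNA (abasic THF site, 50 nM) reduce 540 nm emission (480 nm excitation). ThO 250 nM final; Tris-HCl pH 7.5 with NaCl, MgCl2 and Tween-20.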

[17] = target: Endonuclease 4 (Escherichia coli (strain K12)) (UniProt P0A6C1); assay: Counterscreen for APE1 Inhibitors: qHTS Validation Assay for Inhibitors of Endonuclease IV (AID 1708); note: % is set by controls: 0 for no effect and ±100 for the full control effect
In short: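 Enzyme (2 nM) + compound, 15 min RT; add 50 nM TAMRA/BHQ-2 THF-site dsDNA; kinetic read ex525/em598, 3 reads/60 s; activity = read 3 − read 1. Buffer Tris pH 7.5, 50 mM NaCl, 2 mM MgCl2, DTT, Tween-20.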

[18] = qHTS for differential inhibitors of proliferation of Plasmodium falciparum line 7G8 (AID 1815);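 note: parasite growth measured after three days of incubation; plate controls were vehicle wells for no effect and reference inhibitor wells for full effect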
[19] = qHTS for differential inhibitors of proliferation of Plasmodium falciparum line GB4 (AID 1816); conditions: Potency: Plasmodium falciparum GB4 proliferation inhibition;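 note: parasite growth measured after 72 h incubation; 0% = vehicle DMSO and -100% = reference inhibitor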

Chain of Glucocorticoid receptor (Homo sapiens) (P04150 whole entry, looked up, the tested form may be a part): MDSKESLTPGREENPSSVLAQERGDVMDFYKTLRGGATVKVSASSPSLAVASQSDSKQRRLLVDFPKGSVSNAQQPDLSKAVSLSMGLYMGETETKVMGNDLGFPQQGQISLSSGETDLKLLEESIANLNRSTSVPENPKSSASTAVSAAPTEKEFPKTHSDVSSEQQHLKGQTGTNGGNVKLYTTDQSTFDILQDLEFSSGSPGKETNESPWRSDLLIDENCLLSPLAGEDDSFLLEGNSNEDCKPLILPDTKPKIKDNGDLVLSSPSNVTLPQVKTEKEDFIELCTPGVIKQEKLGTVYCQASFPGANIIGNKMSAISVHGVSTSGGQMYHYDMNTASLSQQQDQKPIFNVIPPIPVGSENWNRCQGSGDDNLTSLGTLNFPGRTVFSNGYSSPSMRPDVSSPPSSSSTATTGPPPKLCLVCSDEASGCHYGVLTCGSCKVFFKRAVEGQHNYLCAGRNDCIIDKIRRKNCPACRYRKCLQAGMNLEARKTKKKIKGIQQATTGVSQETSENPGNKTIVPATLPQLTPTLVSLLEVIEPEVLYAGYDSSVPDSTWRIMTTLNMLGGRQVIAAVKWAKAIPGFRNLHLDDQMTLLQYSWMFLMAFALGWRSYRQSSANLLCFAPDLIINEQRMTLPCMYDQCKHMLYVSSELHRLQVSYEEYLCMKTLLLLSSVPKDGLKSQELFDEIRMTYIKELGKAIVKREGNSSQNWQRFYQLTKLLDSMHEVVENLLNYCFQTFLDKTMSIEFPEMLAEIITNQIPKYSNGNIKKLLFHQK
Chain of Alpha-galactosidase (Coffea arabica) (Q42656 whole entry, looked up): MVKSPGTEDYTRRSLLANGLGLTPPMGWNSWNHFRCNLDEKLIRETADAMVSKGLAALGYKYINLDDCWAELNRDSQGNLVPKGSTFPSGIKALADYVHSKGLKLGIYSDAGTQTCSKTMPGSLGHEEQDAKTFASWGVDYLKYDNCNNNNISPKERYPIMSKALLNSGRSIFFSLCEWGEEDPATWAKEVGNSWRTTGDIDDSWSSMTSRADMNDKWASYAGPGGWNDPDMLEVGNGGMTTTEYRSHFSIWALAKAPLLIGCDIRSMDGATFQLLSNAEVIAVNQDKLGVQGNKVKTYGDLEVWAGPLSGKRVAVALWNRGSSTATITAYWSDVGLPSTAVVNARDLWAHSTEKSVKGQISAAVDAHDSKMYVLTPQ
Chain of Muscarinic acetylcholine receptor M1 (Rattus norvegicus) (P08482 whole entry, looked up): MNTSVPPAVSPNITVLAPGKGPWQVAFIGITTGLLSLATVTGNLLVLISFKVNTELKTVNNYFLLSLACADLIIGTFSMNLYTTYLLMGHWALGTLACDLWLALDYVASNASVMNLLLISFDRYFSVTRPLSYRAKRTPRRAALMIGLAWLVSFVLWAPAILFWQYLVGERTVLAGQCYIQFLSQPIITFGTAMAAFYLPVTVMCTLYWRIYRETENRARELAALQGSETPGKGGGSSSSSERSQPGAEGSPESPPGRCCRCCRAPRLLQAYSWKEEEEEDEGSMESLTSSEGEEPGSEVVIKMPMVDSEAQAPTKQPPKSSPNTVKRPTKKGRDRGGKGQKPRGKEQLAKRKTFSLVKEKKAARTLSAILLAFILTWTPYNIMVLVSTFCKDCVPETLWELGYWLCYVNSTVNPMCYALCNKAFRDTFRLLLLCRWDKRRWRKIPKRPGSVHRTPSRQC
Chain of Pyruvate kinase PKM (Homo sapiens) (P14618 whole entry, looked up): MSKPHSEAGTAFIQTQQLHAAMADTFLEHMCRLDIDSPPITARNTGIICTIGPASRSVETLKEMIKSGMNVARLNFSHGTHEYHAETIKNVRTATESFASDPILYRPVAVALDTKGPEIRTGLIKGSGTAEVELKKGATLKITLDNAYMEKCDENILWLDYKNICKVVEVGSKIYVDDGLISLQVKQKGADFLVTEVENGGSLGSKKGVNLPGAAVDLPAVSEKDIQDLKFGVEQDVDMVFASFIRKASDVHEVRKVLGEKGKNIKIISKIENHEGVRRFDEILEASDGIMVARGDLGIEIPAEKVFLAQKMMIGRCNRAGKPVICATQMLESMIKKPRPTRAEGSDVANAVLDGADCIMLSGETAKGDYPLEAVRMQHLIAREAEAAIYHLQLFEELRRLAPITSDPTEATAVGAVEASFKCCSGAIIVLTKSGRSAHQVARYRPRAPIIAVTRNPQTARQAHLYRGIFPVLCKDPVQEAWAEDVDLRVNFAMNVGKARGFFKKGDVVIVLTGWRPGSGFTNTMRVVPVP
Chain of Pyruvate kinase (Leishmania mexicana) (Q27686 2-499 E452W): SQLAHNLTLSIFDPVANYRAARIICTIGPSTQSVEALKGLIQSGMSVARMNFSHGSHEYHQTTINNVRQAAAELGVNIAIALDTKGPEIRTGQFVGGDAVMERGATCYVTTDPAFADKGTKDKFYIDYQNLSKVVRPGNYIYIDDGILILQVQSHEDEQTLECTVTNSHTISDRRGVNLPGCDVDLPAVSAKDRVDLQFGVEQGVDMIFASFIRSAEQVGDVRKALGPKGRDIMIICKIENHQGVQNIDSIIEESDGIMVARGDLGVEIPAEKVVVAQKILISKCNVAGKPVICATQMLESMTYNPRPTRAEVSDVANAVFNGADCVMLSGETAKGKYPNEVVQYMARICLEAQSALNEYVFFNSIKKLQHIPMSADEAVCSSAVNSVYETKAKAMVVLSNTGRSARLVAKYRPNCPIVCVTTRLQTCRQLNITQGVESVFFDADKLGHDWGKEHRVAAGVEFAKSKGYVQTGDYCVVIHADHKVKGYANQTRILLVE
Chain of 3',5'-cyclic-AMP phosphodiesterase 4B (Homo sapiens) (Q07343 whole entry, looked up): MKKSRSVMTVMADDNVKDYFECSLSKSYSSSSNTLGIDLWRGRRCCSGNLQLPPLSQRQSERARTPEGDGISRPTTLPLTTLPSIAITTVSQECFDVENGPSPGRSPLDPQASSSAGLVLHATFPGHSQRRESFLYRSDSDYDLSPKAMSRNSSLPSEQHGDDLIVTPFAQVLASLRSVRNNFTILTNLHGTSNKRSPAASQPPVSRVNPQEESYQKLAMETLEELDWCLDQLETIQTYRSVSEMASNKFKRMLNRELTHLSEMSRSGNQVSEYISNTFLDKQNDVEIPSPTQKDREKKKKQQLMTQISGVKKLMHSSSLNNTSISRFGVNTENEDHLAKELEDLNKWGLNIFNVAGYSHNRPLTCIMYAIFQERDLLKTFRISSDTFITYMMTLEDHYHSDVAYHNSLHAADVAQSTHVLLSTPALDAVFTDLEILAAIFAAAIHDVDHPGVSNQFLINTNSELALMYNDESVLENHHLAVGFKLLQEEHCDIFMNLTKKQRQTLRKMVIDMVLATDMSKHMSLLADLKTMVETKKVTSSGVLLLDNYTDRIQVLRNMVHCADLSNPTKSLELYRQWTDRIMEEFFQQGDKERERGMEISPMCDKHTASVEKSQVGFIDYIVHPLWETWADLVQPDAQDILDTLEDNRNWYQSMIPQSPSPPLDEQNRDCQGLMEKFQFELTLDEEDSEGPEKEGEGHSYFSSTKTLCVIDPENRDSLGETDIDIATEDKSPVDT
Chain of Alpha-galactosidase A (Homo sapiens) (P06280 whole entry, looked up): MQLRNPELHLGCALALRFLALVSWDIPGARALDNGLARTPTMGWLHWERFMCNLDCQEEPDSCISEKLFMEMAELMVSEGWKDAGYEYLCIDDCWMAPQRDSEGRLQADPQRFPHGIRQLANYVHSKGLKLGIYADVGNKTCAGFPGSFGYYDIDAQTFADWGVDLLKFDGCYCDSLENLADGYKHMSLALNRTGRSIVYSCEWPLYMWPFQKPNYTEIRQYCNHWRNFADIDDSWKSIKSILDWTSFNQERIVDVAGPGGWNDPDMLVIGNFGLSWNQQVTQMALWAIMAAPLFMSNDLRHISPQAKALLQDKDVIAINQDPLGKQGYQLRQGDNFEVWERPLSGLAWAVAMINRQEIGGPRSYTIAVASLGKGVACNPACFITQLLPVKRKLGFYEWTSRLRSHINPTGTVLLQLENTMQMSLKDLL

COc1ccc(CCN)cc1O
inactive: outcome [1] | activity change, negative = inhibition [2] -3.06% | Potency [3] > 46 µM | Potency [4] > 46 µM | Potency [5] | outcome [6] | Potency [7] | Potency [8] | outcome [9] | outcome [10] | outcome [11] | outcome [12] | outcome [13] | outcome [14] | outcome [15] | Potency [16] | outcome [17] | Potency [18] | Potency [19]
